Hits are enriched below; roughly 2.6% of the tested compounds scored in any of these assays.
EWS-Fli block: EWS/Fli-driven NR0B1 reporter inhibitors, primary screen, A673 cells, NR0B1 luciferase, luminescence, MLPCN library; 350,000 tested, 0.67% active; inhibition, % at 12.6 µM; viability-normalised; AID 651661, 2012;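 active = mean inhibition of at least 50% after viability correction, with every replicate also passing that limit; inconclusive = mean reaches 50% but only one of two replicates passes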;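 note: firefly luciferase signal divided by Alamar Blue viability fluorescence both relative to DMSO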
KKLEB cytotox: cytotoxicity in KKLEB CF airway cells, primary screen, cytotoxicity control for CF NF-kB inhibitor project, cell-based, uHTS, fluorescence assay plates | KKLEB CF airway cells viability, ATPlite luminescence, overnight; stronger effect = lower value; cells stimulated with P. aeruginosa culture filtrate | activity change (cytotoxicity), % at 5 µM | 360,000 tested, 0.36% active | AID 602141, 2011;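 active = corrected activity change at or below -50% at 5 µM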
CF NFkB block: inhibitors of PAF-induced NF-kB signaling, primary screen, cell-based, GFP fluorescence, uHTS; AID 588850, 2011; KKLEB NF-kB-GFP reporter, GFP fluorescence overnight; inhibition, % at 5 µM; 360,000 tested, 0.86% active;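 active = at least 50% inhibition at 5 µM, scaled per plate between neutral and stimulator controls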;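 note: PAF is a Pseudomonas aeruginosa culture filtrate used as stimulus; plate controls were PAF-stimulated DMSO wells for no effect and unstimulated DMSO wells for full effect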
LGR2 antag: inhibitors of bursicon-induced LGR2 CRE-luciferase signal, primary screen, cell-based, HEK293, CRE-luciferase reporter, bursicon stimulation | bursicon-stimulated, 4 h | AID 720647, 2013 | 380,000 tested, 0.35% active | inhibition, % at 9.99 µM | Drosophila bursicon receptor LGR2 (rickets);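 active = drop in luminescence signal, shown as inhibition above about 50% in the replicate tests, limit read from the data, passing the limit was not always enough; inconclusive = probably only some replicates passing the limit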;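 note: agonist challenge used bursicon conditioned medium at about half maximal strength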
TWEAK Fn14 block: inhibitors of TWEAK-Fn14 signaling, primary screen, luciferase reporter cells, uHTS. 360,000 tested, 2% active. inhibition, % at 10 µM. TWEAK-stimulated Fn14 reporter cells, luciferase luminescence, 8 h. AID 1159606, 2016; in the data active = inhibition above about 50%
TROY NFkB inh: inhibitors of TROY-driven NF-kB signaling, primary screen, Q293 LMP1-TROYcd cells, NF-kB luciferase, uHTS; Q293 LMP1-TROYcd NF-kB luciferase reporter, 4 h; inhibition, % at 10 µM; 360,000 tested, 0.98% active;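 active = compounds whose plate-normalised and pattern-corrected inhibition of the luciferase reporter signal at the single screening dose is 50% or more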
The depositor's hits bear a star; ? = inconclusive; . = no result given.

SMILES	EWS-Fli block	KKLEB cytotox	CF NFkB block	LGR2 antag	TWEAK Fn14 block	TROY NFkB inh
COc1cc(C2c3[nH]c4ccccc4c3CC3COC(=O)N32)cc(OC)c1O (stereo unspecified)	64*	-25	36	-3	28	14
CCN(Cc1ccc2c(c1)OCO2)C(=O)CSc1nc(C)nc2sc(C)c(C)c12	5	-20	16	11	13	57*
N/C(=N\OC(=O)/C=C/c1ccccc1)c1ccccn1	-34	-4	10	32	56*	47
COC(=O)c1cc(=O)n(-c2ccccc2)c(=Nc2ccccc2)s1	2	3	21	.	23	-6
C/C(CC(=O)Nc1ccc(N(C)C)cc1)=N\NC(=O)c1ccccc1O	-8	-2	3	-20	24	56*
O=C(Nc1ccc2c(c1)[C@@H]1C[C@H](CC(=O)N3CCOCC3)O[C@H](CO)[C@@H]1O2)Nc1ccccc1F	1	.	.	-6	.	.
Clc1ccc(-c2nnc(NC3=NCCCCC3)o2)cc1	.	-12	-2	.	93*	66*
C[C@@H]1CCCCO[C@H](CN(C)C(=O)c2ccccc2)[C@H](C)CN([C@@H](C)CO)C(=O)c2cc(NS(=O)(=O)c3ccc(Cl)cc3)ccc2O1	-9	.	.	7	.	.
CCN1CC(=O)N2[C@H](CO)[C@@H](c3ccc(Br)cc3)[C@H]2C1	6	.	.	14	.	.
COc1ccc(CNc2nc3ccccc3s2)cc1OC	-80	5	-18	-35	-14	-33
C[C@@H]1CN([C@@H](C)CO)C(=O)Cc2cc(NC(=O)Cc3cn(C)c4ccccc34)ccc2O[C@H]1CN(C)Cc1ccc(Oc2ccccc2)cc1	29	.	.	7	.	.
Nn1c(SCC(=O)Nc2ccc3c(c2)OCCO3)nnc1-c1ccccn1	.	6	-39	4	77*	7
O=C1/C(=C/c2cccnc2)SC(=S)N1c1ccc(O)cc1	-1	-10	21	48	60*	29
NC1=NN=C(c2ccc3c(c2)OCCO3)CS1	36	-12	10	34	58*	45
CC(C)NC(=O)Nc1ccc2c(c1)C(=O)N([C@H](C)CO)C[C@H](C)[C@H](CN(C)S(=O)(=O)c1ccc(F)cc1)OCCCC[C@H](C)O2	6	.	.	9	.	.
CCOC(=O)c1ccc(-c2ccc(/C=N/NC(=O)CN(c3ccccc3Br)S(C)(=O)=O)o2)cc1	-27	3	-7	-60	67*	-4
COc1cc(OC)cc(C2=Cc3ccc(OC)cc3C(CC(C)=O)N2c2ccc(C#CC3(O)CCCCC3)cc2)c1 (stereo unspecified)	19	.	.	-31	47	2
O=C(C[C@@H]1CC[C@H]2[C@@H](COC[C@H](O)CN2Cc2ccc(C(F)(F)F)cc2)O1)NCCc1ccccc1	.	.	.	7	.	.
CCN(CC)C(=O)c1cccc(-c2csc(C(C)(O)c3cccc(OC)c3)n2)c1 (stereo unspecified)	16	-2	13	19	65*	40
CC(C)NC(=O)N(C)C[C@H]1Oc2ccc(NS(=O)(=O)c3ccc(F)cc3)cc2CC(=O)N([C@@H](C)CO)C[C@H]1C	-2	.	.	1	.	.
c1cncc(-c2nnc3sc(C4CCCCC4)nn23)c1	.	-8	-3	.	1	-4
CC(=O)/C(=C/c1ccccc1)C(=O)Nc1ccccc1C	3	-12	26	17	80*	6
C=CCOC(=O)/C(=C\c1ccccc1)NC(=O)c1ccc(C)cc1	-56	-5	5	-36	16	51*
COc1ccc(C(=O)C(CN2CCCC2)c2ccccc2)cc1 (stereo unspecified)	.	-58*	54*	.	36	-35
Cc1ccc(NC(=O)c2ccc([N+](=O)[O-])o2)c(C)c1	11	0	16	-21	23	11
